Source: PubChem BioAssay
SW480 rereplic: DNA re-replication induction in SW480 cells; 340,000 compounds, 1.8% hits; SW480 DNA re-replication, Hoechst DNA content imaging, 48 h; Potency, µM (top dose mostly 46.1 µM), without a hit: at the top dose re-replication activation, most hits filed as activators; further: % of control where 0% means no effect; nearly all actives have a fitted effect of over 55% in size
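Hoechst fluorescence of nuclei (405 nm excitation, 500-530 nm emission) measured by plate-scanning imager after 48 hr compound exposure at 37 C; re-replication scored as increased number of nuclei with elevated intensity.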
MCF10A rereplic: inducers of DNA re-replication in MCF 10A breast cells | MCF 10A DNA re-replication, Hoechst nuclear intensity, 48 h | Potency, µM (doses to about 46.1 µM), inactives show at the highest dose activity, positive = re-replication, usual class: activators | 350,000 compounds, 2.9% hits; further: % of control where 0% means no effect; nearly all actives have a fitted effect of over 50% in size
RGS4 inhibitor: blocks human RGS4-accelerated GTP hydrolysis. 390,000 compounds, 0.039% hits. Potency, µM (titrated, usually from 114 µM), for inactives: top-dose activity change, negative = inhibition, usual class: inhibitors. P49798. AID 504845. Transcreener GDP fluorescence polarization, RGS4-accelerated GTP hydrolysis; further: on the % scale 0 is the no-effect control and ±100 the full control effect; nearly all actives have a fitted effect of over 75% in size
Target sequence (P49798 whole entry, looked up): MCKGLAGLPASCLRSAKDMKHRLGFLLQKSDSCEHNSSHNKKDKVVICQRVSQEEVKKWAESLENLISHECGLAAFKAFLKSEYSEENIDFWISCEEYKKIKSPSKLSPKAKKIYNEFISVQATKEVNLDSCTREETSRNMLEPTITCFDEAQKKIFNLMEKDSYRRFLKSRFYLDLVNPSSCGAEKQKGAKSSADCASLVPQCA
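MLSMR compounds (23 nl, pin-transferred) preincubated 10 min at room temperature with a 500nM (2x) first reagent, then RGS4 at 900nM (2x) plus Transcreener GDP mix added; fluorescence polarization (620/688 nm) read before and after 90 min at 30 °C.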
KB-3-1 cytotox: KB-3-1 parental cell cytotoxicity. KB-3-1 viability, CellTiter-Glo ATP luminescence, 72 h. Potency, µM (top dose mostly 46.1 µM), usual class: cytotoxic. 400,000 compounds, 1.4% hits. AID 1347075; further: on the % scale 0 is the no-effect control and ±100 the full control effect; nearly all actives have a fitted effect of over 60% in size
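Multi-concentration cytotoxicity screen in KB-3-1 cells grown in DMEM lacking phenol red with 10% FBS. After 72 h at 37 °C with compound, ATP-dependent luminescence was recorded.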
PTAP TSG101 blk: blocks PTAP/TSG101 interaction to inhibit HIV-1 budding; Potency, µM (series often up to 115 µM), without a hit: at the highest dose activity change, negative = inhibition, actives largely listed as inhibitors; AID 493005; Q99816; Fluorescence polarization, FITC-PTAP peptide / Tsg101 binding; 340,000 tested, under 10 active; active means well fitted inhibition curve with a large enough effect in the main read-out, with a control signal flat, not every such curve was filed as active; inconclusive means small, poorly fitted or top-dose-only effect, or effect the other way, or a change in a side signal; inactive means no such curve, though single readings can be large or run the other way; further: % of control where 0% means no effect
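Tsg101 binding domain (10 uM final) was mixed with compound and a FITC-labeled PTAP peptide (50 nM final) in HEPES pH 7.5 buffer with NaCl, Tween 20, EDTA and TCEP; fluorescence polarization was read after 20 min at r.t.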
KB-V1 MDR tox: KB-V1 MDR subline cytotoxicity. KB-V1 MDR cells viability, CellTiter-Glo, 72 h. Potency, µM (titrated, usually from 46.1 µM), most hits filed as cytotoxic. 400,000 compounds, 3.4% hits; further: on the % scale 0 is the no-effect control and ±100 the full control effect; nearly all actives have a fitted effect of over 60% in size
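Cells of the MDR subline KB-V1 are plated, dosed with compound at multiple concentrations, and incubated 72 h at 37 degrees C; CellTiter-Glo is then added and luminescence read after 10 min.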
* hit, by the source's call; i = inactive; ? = inconclusive; / = no result shown; [ ] = another dose, or the depositor's remark. Compounds with a hit are over-represented: about 6.6% of the library has one in this group of screens. Unless noted, the call rests on the fitted dose curve; in most records, active means well fitted curve in the direction sought with a large enough effect; inconclusive means small, poorly fitted or top-dose-only effect, or another doubt; inactive means no such curve, though single readings can be large; an effect the other way counts as inactive or inconclusive. Potency means the concentration at half of the fitted maximal effect.

SMILES	SW480 rereplic	MCF10A rereplic	RGS4 inhibitor	KB-3-1 cytotox	PTAP TSG101 blk	KB-V1 MDR tox
CN1CCN(CCCNC(=O)Nc2cccc3ccccc23)CC1	-2%	-1%	-10%	i	0%	i
N=c1oc2ccccc2cc1-c1nc(-c2ccccc2)cs1	13µM*	10µM*	7%	i	1%	23µM*
CCOc1ccc(S(=O)(=O)N(C(=O)c2ccco2)c2cc3sc(=O)oc3c3ccccc23)cc1	2%	?	?	i	0%	?
O=C1c2cccc3c(N4CCCCC4)ccc(c23)C(=O)N1c1cccc(O)c1	?	12µM*	1%	?	?	?
Cc1cccc(C(=O)Nc2cccc(C(=O)OCc3cc(=O)n4nc(C5CC5)sc4n3)c2)c1	/	/	-9%	i	/	i
CC(C)CNC(=S)NNC(=O)c1csc2ccccc12	5%	1%	3%	i	/	15µM*
CCOC(=O)c1cccc(NC(=O)CN2C(=O)CC(C)(C)Sc3ccccc32)c1	/	/	-15%	i	/	i
CCOc1ccc(N2C(=O)CC(Sc3nc(CC(C)C)ccc3C#N)C2=O)cc1 (configuration not stated)	5.8µM*	?	?	i	-8%	i
Cc1cc(C)cc(NC(=O)Cn2cc(S(=O)(=O)NC(C)(C)C)c(S(=O)(=O)NC(C)(C)C)c2)c1	/	/	-11%	?	/	?
COc1ccc(C(=O)Cn2c(C(C)=O)nc3ccccc32)cc1	3%	13%	-21%	?	-4%	3.3µM*
CCS(=O)(=O)Nc1cccc(-c2nc3cccnc3s2)c1	-1%	-3%	8%	i	0%	i
CN1C(=O)c2cccc3c(S(=O)(=O)NCCc4ccccc4)ccc1c23	?	23µM*	-16%	i	0%	i
COc1cc2nc(C3CCC3)nc(N3CCN(c4ccccc4OC)CC3)c2cc1OC	?	?	-28%	i	0%	7.3µM*
CC(SCc1ccccc1)C(=O)Nc1ccc(F)cc1 (configuration not stated)	3%	22%	-20%	i	-2%	?
COc1ccc(/C=N/Nc2nc(=O)[nH]nc2C)cc1[N+](=O)[O-]	3%	-7%	12%	i	-7%	i
COc1ccc(N(Cc2ccccc2)S(=O)(=O)c2cc(C(=O)O)ccc2Cl)cc1	-3%	18µM*	-31%	i	-6%	i
O=C(CN1CCN(S(=O)(=O)c2ccc(F)c(Cl)c2)CC1)N1CCc2ccccc21	-5%	-3%	-16%	?	-2%	3.3µM*
Cc1cc(C)n(-c2nc(N(c3ccccc3)c3ccccc3)nc(-n3nc(C)cc3C)n2)n1	17%	?	5%	18µM*	-4%	2.6µM*
CCOc1ccc(C(=O)NCCn2cc(SCC(=O)Nc3ccccc3)c3ccccc32)cc1	/	/	15%	?	/	i
COc1ccc(CCNC(=O)c2cc3c(=O)n4ccccc4nc3n(CCCN3CCOCC3)c2=N)cc1OC	?	19%	-1%	i	-3%	i
O=C(Nc1ccc(OC(F)(F)F)cc1)c1cc2ccccn2n1	/	/	4%	10µM*	/	?
CCCOc1cccc(C(=O)N(Cc2sccc2C)C2CCS(=O)(=O)C2)c1 (configuration not stated)	/	/	-8%	/	/	/
